Results taken from PubChem BioAssay (NCI).
The panel holds about 79,000 compounds, 15% with a hit somewhere; the sample as a whole holds those more often. Unmarked numbers belong to inactive results. Calls of active or inactive are those of the source. Cut-off read from the data, not from the text of the source: active = growth inhibition above about 70%; inactive = the rest.

Tests used:
[1] = NCI Yeast Anticancer Drug Screen. Data for the rad50 strain (AID 155);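 note: 0% = growth of vehicle-only cultures of the same strain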; conditions: S. cerevisiae rad50 strain growth inhibition, active compounds read high
Procedure, shortened: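 Compounds were tested on a yeast strain with an engineered DNA damage repair alteration; the reported value is growth inhibition normalised to vehicle treatment.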

[2] = NCI Yeast Anticancer Drug Screen. Data for the mec2-1 strain (AID 157); conditions: S. cerevisiae mec2-1 strain, active compounds read high
Procedure, shortened: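 Cells of the genetically defined mec2-1 yeast strain are incubated with test compound. Inhibition of growth is calculated against vehicle-treated controls.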

[3] = NCI Yeast Anticancer Drug Screen. Data for the sgs1 mgt1 strain (AID 161);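 note: 0% = growth of cultures given vehicle only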; conditions: S. cerevisiae sgs1 mgt1 strain, active compounds read high
Procedure, shortened: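 Genetically altered yeast, compound exposure, growth inhibition relative to vehicle.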

[4] = NCI Yeast Anticancer Drug Screen. Data for the cln2 rad14 strain (AID 165);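 note: 0% = growth equal to vehicle treated cultures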; conditions: S. cerevisiae cln2 rad14 strain, active compounds read high
Procedure, shortened: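 The screen exposed genetically defined yeast (cln2 rad14) to test compounds and scored growth inhibition relative to vehicle-treated controls.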

[5] = NCI Yeast Anticancer Drug Screen. Data for the bub3 strain (AID 167); conditions: S. cerevisiae bub3 mutant strain, active compounds read high
Procedure, shortened: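 Growth of a checkpoint-deficient yeast mutant is measured after compound exposure. Values represent inhibition relative to vehicle.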

[6] = NCI Yeast Anticancer Drug Screen. Data for the mlh1 rad18 strain (AID 175); conditions: S. cerevisiae mlh1 rad18 strain growth inhibition, active compounds read high
Procedure, shortened: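 Compound-treated yeast growth, normalised to vehicle controls. Strain bears defined DNA repair mutations.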

[7] = at 5.0 µM (retest, dose inferred, filed as 0.5)
[8] = at 50.0 µM (retest, dose inferred, filed as 5.0)

SMILES | growth inhibition [1, 7] | growth inhibition [1, 8] | growth inhibition ([1]; at 50.0 µM) | growth inhibition [2, 7] | growth inhibition [2, 8] | growth inhibition ([2]; at 50.0 µM) | growth inhibition [3, 7] | growth inhibition [3, 8] | growth inhibition ([3]; at 50.0 µM) | growth inhibition [4, 7] | growth inhibition [4, 8] | growth inhibition ([4]; at 50.0 µM) | growth inhibition [5, 7] | growth inhibition [5, 8] | growth inhibition ([5]; at 50.0 µM) | growth inhibition [6, 7] | growth inhibition [6, 8] | growth inhibition ([6]; at 50.0 µM)
COc1ccc(N=Nc2ccc(O)cc2)cc1 | 7% | 40% | 96.5% (active) | -5% | 62% | 96% (active) | 2% | 16% | 97.5% (active) | 7% | 59% | 92% (active) | -22% | 88% (active) | 96.4% (active) | 8% | 65% | 97% (active)
CC(CCC(=O)O)[C@H]1CCC2[C@@H]3CC(O)[C@@H]4CC(O)CC[C@]4(C)C3CC[C@@]21C (some centres undefined) | -5% | 44% | 75.4% (active) | -10% | 58% | 74.5% (active) | 5% | 64% | 77.3% (active) | 14% | 70% (active) | 76.2% (active) | -6% | 84% (active) | 50.5% | -8% | 71% (active) | 67.7%
Oc1cc(Br)cc2cc(Br)cnc12 | 92% (active) | 98% (active) | 84.4% (active) | 89% (active) | 98% (active) | 89.5% (active) | 95% (active) | 98% (active) | 80.5% (active) | 96% (active) | 96% (active) | 84.8% (active) | 92% (active) | 97% (active) | 85.5% (active) | 96% (active) | 98% (active) | 78.3% (active)
